Bioassay records deposited in PubChem BioAssay by National Center for Advancing Translational Sciences (NCATS).
Tau ThT inhib = qHTS for Inhibitors of Tau Fibril Formation, Thioflavin T Binding; recombinant tau K18 P301L, heparin-induced fibrillization, ThT fluorescence; Potency, µM (top dose mostly 57.4 µM), for inactives: at the highest dose activity, negative = inhibition, usual class: inhibitors; 270,000 tested, 2.1% active; AID 1460, 2008; note: potency is the fitted concentration of half-maximal effect; nearly all actives have a fitted effect of over 55% in size
Target sequence (P10636 561-689 P618L limits assumed): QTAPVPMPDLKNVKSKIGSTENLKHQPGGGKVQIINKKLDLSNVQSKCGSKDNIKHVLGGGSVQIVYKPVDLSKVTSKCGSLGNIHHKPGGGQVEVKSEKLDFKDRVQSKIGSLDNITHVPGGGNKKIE
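Using a mix of unlabeled (15 uM) and Alexa 594-labeled (0.24 uM) tau K18 P301L, heparin-triggered fibrillization over 6 hr at 37 C was scored by ThT fluorescence.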
FBPA coupling cs = qHTS Assay for Inhibitors of Fructose-1,6-bisphosphate Aldolase from Giardia Lamblia: Coupling assay counterscreen | coupling enzyme system counterscreen, AmpLite Red fluorescence | activity change, negative = inhibition, % at 58.2 µM, hits read low | 290,000 tested, 0.67% active; in the data active = activity change below about -30%
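Counterscreen of the coupled detection system alone, without aldolase: glyceraldehyde-3-phosphate coupling enzymes plus AmpLite Red readout. Compounds at 57.5 uM final, 10 min RT preincubation, 20 min RT reaction, fluorescence 525/598 nm.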
Tau fluor cs = Counterscreen qHTS for Inhibitors of Tau Fibril Formation, Fluorescence Polarization. tau K18 P301L (four-repeat tau fragment) Alexa594 fluorescence, heparin fibrillization. Potency, µM (doses to about 57.7 µM), inactives show top-dose activity change, negative = decrease. 280,000 tested, 0.93% active. AID 1463, 2008; note: potency is the fitted concentration of half-maximal effect; nearly all actives have a fitted effect of over 55% in size
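Human K18 P301L tau (15 uM unlabeled plus 0.24 uM Alexa 594-labeled, final) in 100 mM sodium acetate pH 7 was mixed with compound and 20 uM heparin and incubated 6 hr at 37 C.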
Tau FP inhib = qHTS for Inhibitors of Tau Fibril Formation, Fluorescence Polarization | Microtubule-associated protein tau (Homo sapiens), P10636 | K18 P301L tau heparin fibrillization, Alexa594 FP, 6 h | Potency, µM (series often up to 57.7 µM), for the others: top-dose activity, negative = inhibition, actives largely listed as inhibitors | 280,000 tested, 0.39% active | AID 1468, 2008; note: potency is the fitted concentration of half-maximal effect; nearly all actives have a fitted effect of over 55% in size
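Human tau K18 […] P301L fragment, 15 uM unlabeled plus 0.24 uM Alexa 594-labeled tau (final), with compound and 20 uM heparin in 100 mM sodium acetate pH 7; 6 hr at 37 C, then Alexa 594 FP read.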
The depositor's hits bear a star; ? = inconclusive; · = not tested or not shown; [ ] = dose if it differs, or a comment. Compounds with a hit are over-represented: about 2.7% of the library has one in this group of screens. Unless noted, calls come from the whole dose curve; as a rule, active = well fitted curve in the direction sought with a large enough effect; inconclusive = small, poorly fitted or top-dose-only effect, or another doubt; inactive = no such curve, though single readings can be large; an effect the other way counts as inactive or inconclusive. % is set by controls: 0 for no effect and ±100 for the full control effect.

SMILES	Tau ThT inhib	FBPA coupling cs	Tau fluor cs	Tau FP inhib
CCOc1ccc(N2CC(C(=O)NCCc3c[nH]c4ccc(OC)cc34)CC2=O)cc1 (stereo not drawn)	·	1.3	·	·
CCOC(=O)c1sc2ccccc2c1S(=O)(=O)N1CCN(c2cc(C)ccc2C)CC1	-9.9%	·	-13.3%	-13.2%
CCCCCCCCCCCCCCCCCCNC(=O)OCC(COP(=O)([O-])OCC[n+]1ccsc1)OC (stereo not drawn)	-12.5%	·	-6.3%	3.7%
CCC(=O)Nc1ccc(C(=O)N/N=C/c2c(C)[nH]c3ccccc23)cc1	11.2µM*	-0.4	?	?
COc1ccc(OC)c(CCNC(=O)Cn2nc(C)c3c(C)n(-c4ccc(C)cc4)nc3c2=O)c1	·	3.4	·	·
O=C(O)c1cc([N+](=O)[O-])ccc1NCc1ccccc1	?	0.6	6.9%	7.4%
COc1ccccc1Nc1nc(-c2sc(NC(=O)CC(C)C)nc2C)cs1	?	-21.2	?	4.7%
CC(=O)Nc1c(C)nn(-c2ccccc2)c1N1CCC(C(=O)Nc2cccc(C(F)(F)F)c2)CC1	-2.8%	·	-23.4%	-0.8%
COc1ccccc1C1CCN(Cc2cccc([N+](=O)[O-])c2)CC1	-8.6%	1.7	-10.5%	-1.4%
Oc1c(Br)cc(Br)cc1/C=N/Nc1ccc(Cl)nn1	·	4.5	·	·
CCOC(=O)C1=C(Cc2ccc(F)cc2)C(=O)c2ccccc2C1=O	10µM*	-57.1*	?	15.8µM*
FC(F)(F)c1cccc(NC(=S)NCc2ccc(Cl)cc2)c1	5.3%	0.3	?	?
Cc1ccc(Nc2nc(-c3c(C)nc4ccccn34)cs2)cc1	11.2µM*	0.0	10µM*[quencher]	?
CCc1ccc(NS(=O)(=O)c2ccc3[nH]cc(C(=O)NCc4ccc(C)cc4)c(=O)c3c2)cc1	9.7%	·	?	3.55µM*
COc1ccc(CNc2ncnc3ccc(-c4ccccc4C#N)cc23)c(OC)c1	·	4.0	·	·
COc1ccc([N+](=O)[O-])cc1/C=N/NC(=O)/C(=C\c1cccs1)NC(=O)c1ccccc1	-3.7%	-41.7*	-17.6%	?
Cc1ccc(C2NCCS2)cc1 (stereo not drawn)	22.4µM*	3.6	-16.0%	?
Cc1cc(-c2ccc(C)c(S(=O)(=O)NC3CCCCC3)c2)on1	6.9%	·	-13.0%	-4.9%
NS(=O)(=O)c1ccc(NCCCn2ccnc2)c([N+](=O)[O-])c1	·	1.6	·	·
N#Cc1cc(N)ccc1Sc1ccccc1	4.6%	-3.4	?	?
Cc1ccc(N/N=C(\Cc2nc3ccccc3[nH]2)c2ccccc2)cc1	?	-4.8	-27.7%	-2.7%
COC(=O)c1nn(-c2ccc(OC)cc2)c(=O)cc1NN	14.1µM*	-42.6*	-14.5%	?
O=C(Cn1ncc2c3ccccc3n(Cc3cccc(Cl)c3)c2c1=O)N1CCCCCC1	-2.2%	·	-6.0%	2.2%
CNC(=S)N/N=C/c1cn(CCOc2cccc(OC)c2)c2ccccc12	?	-1.1	?	15.2%
Brc1csc(/C=N/Nc2nc3ccccc3s2)c1	?	-3.7	7.94µM*[quencher]	-5.9%
SMILES	Tau ThT inhib	FBPA coupling cs	Tau fluor cs	Tau FP inhib
Cc1cc(C)cc(CC2CC(=O)N(c3ccc([N+](=O)[O-])cc3)C2=O)c1 (stereo not drawn)	·	6.0	·	·
O=C(Nc1ccc(N=Nc2ccccc2)c(NC(=O)C2CCCO2)c1)C1CCCO1 (stereo not drawn)	14.1µM*	2.3	-26.6%	-1.9%
CCCCCC(=O)Nc1nc(C)c(-c2csc(Nc3cc(Cl)ccc3OC)n2)s1	?	-1.8	?	2.2%
Cc1ccc2c(c1)c1c(n2C)-c2[nH]ncc2CC1	?	-0.4	17.8µM*[quencher]	5.2%
COc1ccccc1CNC(=S)Nc1ccc2nc(N3CCN(C)CC3)cc(C)c2c1	?	-5.7	20µM*[quencher]	?
Cc1ccc(C(=O)NNc2c3ccccc3nc3ccccc23)cc1	3.16µM*	-8.0	11.2µM*[quencher]	?
CCN(Cc1ccccc1)c1ccc(N=Nc2nn(C)c(C)c2[N+](=O)[O-])cc1	10µM*	0.9	?	?
CCCCn1c(SCC(=O)NC(C)CC)nc2ccc(N3CCOCC3)cc2c1=O (stereo not drawn)	?	-36.0*	?	-7.7%
Cc1cc(/C=C2/C(=O)NN(c3ccccc3)C2=O)c(C)n1-c1cccc(O)c1	12.6µM*	1.0	?	10.5%
O=C(/C=C/c1ccco1)NCC1CCCO1 (stereo not drawn)	14.1µM*	-1.2	-19.9%	?
